From PubChem BioAssay (NCATS)
Results filed as inconclusive are left out. The source made the active and inactive calls. Unless noted, calls come from the whole dose curve; as a rule, active = well fitted cell-killing curve with a large enough effect; inconclusive = small, poorly fitted or top-dose-only effect; inactive = flat fitted curve, though single readings scatter.

How the values were obtained:
[1] = Cell Viability - LYMP2-002 (AID 977);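 note: series mostly up to about 92 µM; compound exposure lasted 24 h at 37 °C; plate controls were DMSO only for no effect and 92 µM tetraoctylammonium bromide for full effect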
How it was run: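 Human lymphoblastoid LYMP2-002 cells, 2500 per well, exposed to compounds for 24 h at 37 C in complete medium; viability read as intracellular ATP by CellTiter-Glo luminescence, AC50 from Hill fits.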

[2] = Cell Viability - LYMP2-006 (AID 978); note: series mostly up to about 92 µM; % is set by controls: 0 for no effect and ±100 for the full control effect; nearly all actives have a fitted effect of over 60% in size
How it was run: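 Cells are seeded at 2500 per well and rested 5 hr at 37 C. Compounds are added across a concentration series for 24 hr at 37 C, after which ATP is quantified by luciferase luminescence.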

[3] = Cell Viability - LYMP2-007 (AID 979);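 note: cells exposed to compound for 24 h before reading; 0% = DMSO only and the negative end = 92 µM tetraoctylammonium bromide; nearly all actives have a fitted effect of over 60% in size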
How it was run: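 Human lymphoblastoid cells (2500/well) were plated in complete medium, incubated 5 hr at 37 C, then exposed to compounds for 24 hr at 37 C. Intracellular ATP was read by CellTiter-Glo luminescence after 30 min at room temperature; AC50 from Hill fits.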

[4] = Cell Viability - LYMP2-008 (AID 980); note: % is set by controls: 0 for no effect and ±100 for the full control effect; nearly all actives have a fitted effect of over 60% in size
How it was run: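 Human lymphoblastoid cells (2500/well) were plated, held 5 hr at 37 C, then exposed to compounds for 24 hr at 37 C in complete medium. Intracellular ATP was read by CellTiter-Glo luminescence; AC50 from Hill-fitted concentration-response.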

[5] = Cell Viability - LYMP2-014 (AID 983);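 note: series mostly up to about 92 µM; plate controls were DMSO only for no effect and 92 µM tetraoctylammonium bromide for full effect; nearly all actives have a fitted effect of over 50% in size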
How it was run: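 Human lymphoblastoid cells (2500/well) were pre-incubated 5 hr at 37 C, then exposed to compounds in complete medium for 24 hr at 37 C. Intracellular ATP was read by CellTiter-Glo luminescence after 30 min at room temperature; AC50 from Hill fits.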

[6] = Cell Viability - LYMP2-016 (AID 984); note: % is set by controls: 0 for no effect and ±100 for the full control effect; nearly all actives have a fitted effect of over 55% in size
How it was run: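 Cells were seeded at 2500 per well and rested 5 hr before a 24 hr compound exposure at 37 C. Viability was then gauged as cellular ATP by luciferase luminescence, with AC50 values fitted to the Hill equation.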

[7] = Cell Viability - LYMP2-018 (AID 985);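 note: plate controls were DMSO only for no effect and tetraoctylammonium bromide at 92 µM for full effect; nearly all actives have a fitted effect of over 50% in size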
How it was run: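 Human lymphoblastoid cells (2500/well) were pre-incubated 5 hr at 37 C, then exposed to compounds for 24 hr at 37 C in complete medium. Viability was read as intracellular ATP by CellTiter-Glo luminescence; AC50 values came from Hill-equation fits.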

[8] = Cell Viability - LYMP2-020 (AID 986);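 note: series mostly up to about 92 µM; plate controls were DMSO only for no effect and tetraoctylammonium bromide at 92 µM for full effect; nearly all actives have a fitted effect of over 55% in size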
How it was run: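 Human lymphoblastoid cells, 2500/well, were pre-incubated 5 hr at 37 C, then exposed to compounds for 24 hr at 37 C in complete medium. Intracellular ATP was read by CellTiter-Glo luminescence, and AC50 was derived by Hill fitting of concentration-response data.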

[9] = Cell Viability - LYMP2-024 (AID 988);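 note: plate controls were DMSO only for no effect and 92 µM tetraoctylammonium bromide for full effect; nearly all actives have a fitted effect of over 60% in size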
How it was run: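 Human lymphoblastoid cells (2500/well) in complete medium were preincubated 5 hr at 37 C, then exposed to compounds for 24 hr at 37 C. Intracellular ATP was read by CellTiter-Glo luminescence; AC50 from Hill-equation fits of concentration-response data.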

[10] = Cell Viability - LYMP2-026 (AID 989); note: % is set by controls: 0 for no effect and ±100 for the full control effect; nearly all actives have a fitted effect of over 50% in size
How it was run: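 Human lymphoblastoid cells (2500/well) in complete medium were preincubated 5 hr at 37 C, then exposed to compounds for 24 hr at 37 C. Cellular ATP was read by CellTiter-Glo luminescence; AC50 from Hill-equation fits of concentration-response data.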

[11] = Cell Viability - LYMP1-002 - Assay at 24 hr (AID 993); note: % is set by controls: 0 for no effect and ±100 for the full control effect
How it was run: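 Human lymphoblastoid LYMP1-002 cells, 2500/well in complete medium, were treated with compounds for 24 h at 37 C; intracellular ATP was read by CellTiter-Glo luminescence. AC50 values came from Hill-equation fits of qHTS concentration-response data.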

[12] = Cell Viability - LYMP1-002 - Assay at 40 hr (AID 994)
How it was run: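 Human lymphoblastoid cells, 2500/well in complete medium, were preincubated 5 hr at 37 C, then exposed to compounds for 40 hr at 37 C. Intracellular ATP was read by CellTiter-Glo luminescence after 30 min at room temperature; AC50 from Hill-equation fits.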

[13] = qHTS Assay for Identification of Small Molecule Inducers of Hypoxia Response (AID 2120; active = well fitted curve in the direction sought with a large enough effect in the signal ratio, with a control signal flat, not every such curve was filed as active; the % refers to the signal ratio; note: 0% is about no effect)
How it was run: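 HRE-beta-lactamase reporter in CellSensor HRE-bla ME-180 cells, 2500 cells/well in Opti-MEM with 0.5% dialyzed FBS; compounds tested as titration series, 17 h at 37 degrees C. CCF4 substrate 2.5 h at room temperature; AC50 from 460/530 nm ratio.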

[14] = biological target: Estrogen receptor (Homo sapiens) (UniProt P03372); assay: qHTS assay for small molecule antagonists of estrogen receptor alpha signaling (AID 588513; active = well fitted curve in the direction sought with a large enough effect in the signal ratio, with a control signal flat, not every such curve was filed as active; the % refers to the signal ratio; note: % is set by controls: 0 for no effect and ±100 for the full control effect)
How it was run: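 Fluorescence from CCF4 substrate after 2 h at room temperature gave reporter activity; cells had been exposed to compound and 0.5nM 17-beta-estradiol for 18 h at 37 C. Hill-equation fitting yielded IC50 and maximal response.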

[15] = biological target: Estrogen receptor (Homo sapiens) (UniProt P03372); assay: qHTS assay for small molecule agonists of estrogen receptor alpha signaling (AID 588514; calls by dose curve;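 note: 0% = vehicle only and 100% = reference agonist; nearly all actives have a fitted effect of over 70% in size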)
How it was run: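 ER-alpha-UAS-bla GripTite HEK 293 cells in medium with 2% charcoal/dextran-treated FBS were treated with compound titrations at 37 C for 18 hrs; beta-lactamase reporter read by CCF4 fluorescence after 2 hrs at RT.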

[16] = biological target: Androgen receptor (Homo sapiens) (UniProt P10275); assay: qHTS assay for small molecule agonists of androgen receptor signaling (AID 588515; active = well fitted curve in the direction sought with a large enough effect in the signal ratio, with a control signal flat; the % refers to the signal ratio; note: % is set by controls: 0 for no effect and ±100 for the full control effect); conditions: AR-UAS-bla HEK293, beta-lactamase ratio, agonist 16 h; stronger effect = higher value
How it was run: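 EC50 and efficacy came from Hill fits of titrations (up to 92 uM) normalized to 30 nM R1881 as 100% and DMSO as 0%. Compound exposure was 16 h at 37 C on AR-UAS-bla HEK293 cells, with a 405/460/530 nm CCF4 fluorescence read.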

[17] = biological target: Androgen receptor (Homo sapiens) (UniProt P10275); assay: qHTS assay for small molecule antagonists of androgen receptor signaling (AID 588516; active = well fitted curve in the direction sought with a large enough effect in the signal ratio, with a control signal flat, not every such curve was filed as active; the % refers to the signal ratio; note: % is set by controls: 0 for no effect and ±100 for the full control effect)
How it was run: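 Cells were plated and incubated 5 h, compounds added in titration, then R1881 (10 nM final) as agonist. After 16 h at 37 C, CCF4 substrate was loaded for 2 h at room temperature and fluorescence measured.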

[18] = biological target: Bile acid receptor (Homo sapiens) (UniProt Q96RI1); assay: qHTS assay for small molecule antagonists of farnesoid X receptor signaling (AID 588526; calls by dose curve; note: % is set by controls: 0 for no effect and ±100 for the full control effect)
How it was run: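 Antagonist mode: titrated compounds tested against chenodeoxycholic acid stimulation (normalized to 50 uM CDCA and DMSO) in GeneBLAzer HEK293T cells for 16 h. Beta-lactamase read by CCF4 fluorescence; IC50 from Hill fits.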

[19] = biological target: Bile acid receptor (Homo sapiens) (UniProt Q96RI1); assay: qHTS assay for small molecule agonists of farnesoid X receptor signaling (AID 588527; calls by dose curve;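 note: series mostly up to about 77 µM; 0% = vehicle basal and 100% = reference agonist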); conditions: HEK293T FXR-UAS-bla, beta-lactamase ratio, 16 h; stronger effect = higher value
How it was run: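 FXR-UAS-bla HEK293T, 10% dialyzed FBS; cpds up to 92 uM titration, 16 h 37 C; CCF4 dye 2 h RT; fluorescence. Normalized to chenodeoxycholic acid 100 uM (100%) and DMSO (0%); Hill fit gives EC50, efficacy.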

[20] = biological target: Glucocorticoid receptor (Homo sapiens) (UniProt P04150); assay: qHTS assay for small molecule antagonists of glucocorticoid receptor signaling (AID 588533; active = well fitted inhibition curve with a large enough effect in the signal ratio, with a control signal flat, not every such curve was filed as active; the % refers to the signal ratio)
How it was run: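 Antagonist-mode qHTS: compound titrations added to GRE-bla HeLa cells, then dexamethasone 2 nM final; 18 h, 37 C. CCF4 FRET fluorescence normalized to dexamethasone and DMSO; IC50 from Hill fit.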

[21] = biological target: Peroxisome proliferator-activated receptor delta (Homo sapiens) (UniProt Q03181); assay: qHTS assay for small molecule agonists of peroxisome proliferator-activated receptor delta signaling (AID 588534; calls by dose curve;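 note: 0% = DMSO basal wells and 100% = positive control agonist at 10 µM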)
How it was run: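 Cell-based beta-lactamase reporter assay run in agonist mode: cells seeded and incubated 5 hrs at 37 C, compounds added and incubated 18 hrs at 37 C. CCF4 dye fluorescence read after 2 hrs at RT; EC50 and efficacy from Hill fits.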

[22] = qHTS assay for small molecule antagonists of peroxisome proliferator-activated receptor delta signaling (AID 588535; active = well fitted inhibition curve with a large enough effect in the signal ratio, with a control signal flat, not every such curve was filed as active; the % refers to the signal ratio;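 for max response: cells co-treated with a PPAR-delta agonist as stimulator during compound exposure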); conditions: HEK293T PPARd-UAS-bla, beta-lactamase FRET ratio, 18 h; 460 nm channel
How it was run: (§1)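 Cells were seeded at 4000 per well in assay medium containing 2% charcoal/dextran FBS and held 5 hrs at 37 C. Compounds were then added for 18 hrs. CCF4 substrate was applied for 2 hrs at room temperature before fluorescence reading.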

[23] = biological target: Peroxisome proliferator-activated receptor delta (Homo sapiens) (UniProt Q03181); assay: as above
How it was run: as §1

Sequence of Peroxisome proliferator-activated receptor delta (Homo sapiens) (Q03181 whole entry, looked up): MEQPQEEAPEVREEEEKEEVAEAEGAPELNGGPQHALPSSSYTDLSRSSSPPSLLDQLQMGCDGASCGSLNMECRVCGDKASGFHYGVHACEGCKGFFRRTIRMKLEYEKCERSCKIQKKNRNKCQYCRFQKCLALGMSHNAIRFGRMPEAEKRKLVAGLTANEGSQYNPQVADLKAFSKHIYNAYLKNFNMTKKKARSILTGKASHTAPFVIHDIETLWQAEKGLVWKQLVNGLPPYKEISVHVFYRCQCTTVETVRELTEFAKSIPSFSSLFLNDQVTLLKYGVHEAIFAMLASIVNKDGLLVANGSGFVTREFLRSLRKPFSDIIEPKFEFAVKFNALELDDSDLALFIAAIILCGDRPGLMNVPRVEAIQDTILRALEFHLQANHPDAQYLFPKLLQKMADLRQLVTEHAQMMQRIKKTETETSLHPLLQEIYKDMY
Sequence of Bile acid receptor (Homo sapiens) (Q96RI1 whole entry, looked up): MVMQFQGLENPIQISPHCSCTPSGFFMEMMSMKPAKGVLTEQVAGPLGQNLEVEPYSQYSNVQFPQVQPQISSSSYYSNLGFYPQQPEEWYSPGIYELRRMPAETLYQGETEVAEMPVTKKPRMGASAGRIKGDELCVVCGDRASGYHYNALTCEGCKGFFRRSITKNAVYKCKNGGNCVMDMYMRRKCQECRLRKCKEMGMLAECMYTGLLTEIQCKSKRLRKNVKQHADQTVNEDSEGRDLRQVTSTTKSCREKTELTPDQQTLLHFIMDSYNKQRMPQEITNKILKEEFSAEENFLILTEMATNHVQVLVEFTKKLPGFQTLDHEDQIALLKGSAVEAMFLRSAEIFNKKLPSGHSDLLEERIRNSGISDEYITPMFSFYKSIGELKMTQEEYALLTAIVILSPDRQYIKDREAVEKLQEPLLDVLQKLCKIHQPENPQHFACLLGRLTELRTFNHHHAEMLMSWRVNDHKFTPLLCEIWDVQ
Sequence of Estrogen receptor (Homo sapiens) (P03372 whole entry, looked up): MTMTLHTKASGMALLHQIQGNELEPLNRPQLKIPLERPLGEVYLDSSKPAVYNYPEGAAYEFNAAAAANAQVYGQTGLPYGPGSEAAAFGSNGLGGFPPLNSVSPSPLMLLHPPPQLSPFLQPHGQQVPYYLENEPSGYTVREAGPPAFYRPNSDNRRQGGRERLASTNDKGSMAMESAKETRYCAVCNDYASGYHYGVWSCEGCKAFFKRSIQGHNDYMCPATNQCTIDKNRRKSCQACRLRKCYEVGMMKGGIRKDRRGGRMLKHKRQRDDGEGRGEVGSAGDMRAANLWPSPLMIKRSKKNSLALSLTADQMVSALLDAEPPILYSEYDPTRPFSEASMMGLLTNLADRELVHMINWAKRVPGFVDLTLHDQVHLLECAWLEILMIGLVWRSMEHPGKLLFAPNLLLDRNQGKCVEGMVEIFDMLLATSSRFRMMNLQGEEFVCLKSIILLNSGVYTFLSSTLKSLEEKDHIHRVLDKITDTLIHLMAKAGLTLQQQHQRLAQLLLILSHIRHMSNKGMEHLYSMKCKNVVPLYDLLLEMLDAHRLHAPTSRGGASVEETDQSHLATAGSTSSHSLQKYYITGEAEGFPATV
Sequence of Androgen receptor (Homo sapiens) (P10275 whole entry, looked up): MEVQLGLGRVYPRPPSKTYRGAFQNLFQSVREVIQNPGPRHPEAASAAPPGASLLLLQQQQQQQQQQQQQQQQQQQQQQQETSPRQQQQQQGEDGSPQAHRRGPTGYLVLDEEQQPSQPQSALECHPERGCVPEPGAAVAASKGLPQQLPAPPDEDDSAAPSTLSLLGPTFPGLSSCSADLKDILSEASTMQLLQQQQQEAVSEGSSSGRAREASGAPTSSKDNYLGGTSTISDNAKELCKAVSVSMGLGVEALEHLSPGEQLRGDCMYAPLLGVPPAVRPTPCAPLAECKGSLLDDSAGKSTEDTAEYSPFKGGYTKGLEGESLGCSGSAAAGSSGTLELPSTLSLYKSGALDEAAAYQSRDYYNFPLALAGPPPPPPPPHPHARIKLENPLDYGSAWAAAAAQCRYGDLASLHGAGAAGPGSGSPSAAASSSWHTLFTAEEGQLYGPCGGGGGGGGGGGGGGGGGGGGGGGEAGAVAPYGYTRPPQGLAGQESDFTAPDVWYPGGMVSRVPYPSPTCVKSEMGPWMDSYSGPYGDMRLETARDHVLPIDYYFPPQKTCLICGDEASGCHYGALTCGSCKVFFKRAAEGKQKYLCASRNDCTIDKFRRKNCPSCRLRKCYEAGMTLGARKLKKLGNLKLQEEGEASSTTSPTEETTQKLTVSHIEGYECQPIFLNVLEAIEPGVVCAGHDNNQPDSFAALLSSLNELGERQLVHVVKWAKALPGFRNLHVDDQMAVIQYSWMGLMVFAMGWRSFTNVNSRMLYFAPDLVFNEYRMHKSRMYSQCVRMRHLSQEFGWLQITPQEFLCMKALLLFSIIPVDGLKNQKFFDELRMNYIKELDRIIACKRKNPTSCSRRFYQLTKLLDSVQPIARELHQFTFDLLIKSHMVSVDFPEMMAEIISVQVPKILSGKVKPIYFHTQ
Sequence of Glucocorticoid receptor (Homo sapiens) (P04150 whole entry, looked up): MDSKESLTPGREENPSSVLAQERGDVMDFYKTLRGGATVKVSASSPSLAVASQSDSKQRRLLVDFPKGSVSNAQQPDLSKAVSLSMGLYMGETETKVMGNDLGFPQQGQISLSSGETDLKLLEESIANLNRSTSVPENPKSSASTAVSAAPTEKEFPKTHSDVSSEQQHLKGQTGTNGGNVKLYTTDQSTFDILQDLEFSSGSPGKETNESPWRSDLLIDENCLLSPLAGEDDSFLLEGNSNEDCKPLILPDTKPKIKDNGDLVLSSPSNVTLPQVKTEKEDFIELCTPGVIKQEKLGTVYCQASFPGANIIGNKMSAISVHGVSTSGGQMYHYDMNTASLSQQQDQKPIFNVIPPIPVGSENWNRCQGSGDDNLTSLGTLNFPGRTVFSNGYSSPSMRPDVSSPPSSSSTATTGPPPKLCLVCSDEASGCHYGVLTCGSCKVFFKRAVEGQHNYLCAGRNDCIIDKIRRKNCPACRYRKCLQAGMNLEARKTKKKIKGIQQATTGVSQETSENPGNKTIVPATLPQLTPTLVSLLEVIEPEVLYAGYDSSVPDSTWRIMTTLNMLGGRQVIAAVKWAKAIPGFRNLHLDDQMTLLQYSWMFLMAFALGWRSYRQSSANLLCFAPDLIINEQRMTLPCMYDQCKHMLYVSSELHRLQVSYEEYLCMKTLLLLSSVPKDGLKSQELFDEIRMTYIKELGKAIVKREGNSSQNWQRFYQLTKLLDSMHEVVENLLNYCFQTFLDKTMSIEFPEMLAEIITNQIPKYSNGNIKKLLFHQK

S=C=Nc1cccc2ccccc12
inactive: Potency [1] | Potency [2] | Potency [3] | Potency [4] | Potency [5] | Potency [6] | Potency [7] | Potency [8] | Potency [9] | Potency [10] | Potency [11] | Potency [12] | outcome [13] | Potency [14] | Potency [15] | activation [16] -5.44% | Potency [17] | outcome [18] | activation [19] -1.78% | Potency [20] | outcome [21] | Potency [23]
-3.26%: max response [22]
